The entries come from a sample that favours hits as a whole.
Dicer inh: human Dicer pre-microRNA cleavage inhibition; Q9UPY3; cat-ELCCA pre-miR-21 Dicer processing, chemiluminescence; stronger effect = higher value; z-score at 25 µM; 47,000 compounds, 6% hits; AID 1347074; in the data active = z-score above about 3, passing the limit was not always enough;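 note: higher signal means more uncleaved substrate so more Dicer inhibition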
Numbers stand for hits; i = inactive.

SMILES	Dicer inh
Cn1c(=O)c2c(nc(N3CCCCC3)n2Cc2ccc(Cl)cc2)n(C)c1=O	i
Cc1nc2c(nc(C)n2-c2ccccc2)s1	i
O=C1ON=C(CSc2ccccc2)/C1=C/c1ccccc1	i
Oc1ccc(Cl)cc1C1=NN2C(C1)c1ccccc1OC2c1ccsc1 (stereo not given)	6.7
NC(=O)C1CCN(C(=O)CN2C(=O)c3cccc4cccc2c34)CC1	i
O=S(=O)(Nc1ccc2c(c1)OCCO2)c1ccc(-c2ccccn2)s1	i
O=C1CC(c2ccco2)CC2=C1C(c1ccccc1)n1nc(C(F)(F)F)nc1N2 (stereo not given)	i
Cc1nnc(Nc2ccc(Cl)cc2)s1	i
COc1ccccc1Nc1nc(Nc2ccccc2OC)nc(N2CCOCC2)n1	i
Cn1c(=O)c2c(nc(Sc3ccc(Cl)cc3)n2C)n(C)c1=O	3.1
CCOC(=O)CSc1nc2sc3c(c2c(=O)n1-c1ccc(OC)cc1)CCC3	i
COCCCN1C(=O)C(=O)/C(=C(/O)c2ccc(C)cc2)C1c1ccc(N(C)C)cc1 (stereo not given)	3.2
O=C(Cn1cnc2c(cnn2-c2ccccc2)c1=O)c1ccc(Cl)cc1	i
CCCc1c(Cc2c(F)cccc2Cl)c(=O)oc2cc(OS(C)(=O)=O)ccc12	i
CCOC(=O)C(NC(=O)c1cccc(Cl)c1)(Nc1ccc(F)c(F)c1F)C(F)(F)F (stereo not given)	i
Cc1ccc(C2c3c(oc4ccccc4c3=O)C(=O)N2CCCN2CCOCC2)cc1 (stereo not given)	i
CN1C(=O)c2cccc3cccc(c23)C1=O	i
Cn1c(=O)c2c(nc(NCc3ccc4c(c3)OCO4)n2Cc2cccc(Br)c2)n(C)c1=O	i
Cc1ccc(-c2nc3cc(N)ccc3o2)cc1N	i
CCSc1nnc2[nH]c(=O)cc(N)n12	i
CNS(=O)(=O)c1cc(-c2nnc(Nc3ccc4c(c3)OCO4)c3ccccc23)ccc1C	4.8
Cc1ccc(/C=C/c2nn3c(-c4ccco4)nnc3s2)cc1	3.18
COc1ccccc1Oc1coc2cc(O)ccc2c1=O	i
C#CC(C)(C)NC(=S)Nc1ccc(C)cc1C	i
O=C(Oc1ccccc1)Oc1ccc2sc(=O)oc2c1	i
SMILES	Dicer inh
COCc1cc(=O)[nH]c(SCC(=O)c2ccc(-c3ccccc3)cc2)n1	i
CC1=CC(C)(C)Nc2ccc(OC(=O)COc3ccccc3Cl)cc21	i
CC(C)(C)c1ccc(S(=O)(=O)N(C(=O)c2ccncc2)c2ccc3oc(=O)sc3c2)cc1	6.71
Oc1ccc(NCc2cccs2)cc1	i
CC(C)(C)c1ccc(OCc2ccc(C(=O)O)cc2)cc1	i
CC(=O)Nc1nc(C)c(CCC(C)C)c(=O)[nH]1	i
NC(=O)COc1ccc(-c2noc(COc3ccc(Br)cc3)n2)cc1	i
CC(C)CCn1c(=O)[nH]c2ccccc21	i
CC(=O)Cn1cnc2c(sc3nc(C)cc(C)c32)c1=O	i
Cc1ccc(-c2cnc(NCc3ccc(F)cc3F)n2C)cc1	i
CC1CC(NC(=S)NC2CC3CC2C2C=CCC32)CC(C)(C)C1 (stereo not given)	3.1
CC1(C)Cc2c(c(N3CCOCC3)nc3sc4c(=O)n(-c5ccccn5)cnc4c23)CO1	i
CCCCC1(CO)C(=O)N(c2ccccc2)N(c2ccccc2)C1=O	6.1
CC(C)CC1CC(C)(c2csc(Nc3ccccc3)n2)OC1=O (stereo not given)	i
COc1ccc(/C(O)=C2/C(=O)C(=O)N(CCCN3CCOCC3)C23C(=O)N(C)c2ccccc23)cc1 (stereo not given)	i
CC1(C)CC(=O)C2=C(C1)Nc1nc(-c3cccnc3)nn1C2c1ccc(Cl)cc1 (stereo not given)	i
CCOC(=O)c1sc(-c2ccccc2)nc1CSc1cc(C(F)(F)F)cc(C(F)(F)F)c1	i
Cc1ccc(-c2noc(COc3ccc(Cl)cc3)n2)cc1	i
CC1(C)OC(=O)C(=Cc2ccc(-c3cc(C(F)(F)F)ccc3Cl)o2)C(=O)O1	i
Cc1csc2c(N3CCSCC3)ncnc12	i
NCCCC(=O)N1c2ccccc2Sc2ccccc21	5.45
O=C1NC(c2ccccc2)=N/C1=C/c1ccc(OCc2ccccc2)cc1	i
COc1ccc(OC)c(SCC(=O)O)c1	i
Cn1c(CNc2nc3ccccc3n2CCN2CCOCC2)nc2ccccc21	i
O=C(CC1(O)C(=O)N(CCc2ccccc2)c2ccc(Br)cc21)c1ccc2c(c1)OCO2 (stereo not given)	4.1
SMILES	Dicer inh
Cc1cc(C)nc(N/C=C(\C#N)S(=O)(=O)Cc2ccco2)n1	i
Cc1cc(C)c2c(N)c(C(=O)NN)sc2n1	i
Cc1ccc(S(=O)(=O)OS(=O)(=O)c2ccc(C)cc2)cc1	i
O=C(Nc1ccc2c(c1)OCCO2)c1cccc(C(=O)Nc2ccc3c(c2)OCCO3)n1	i
CCCc1cc(=O)oc2cc(OCC(=O)NNS(=O)(=O)c3cccc(Cl)c3)ccc12	i
COc1cc(C(F)(F)F)nc2ccc(C)c(N)c12	i
CCOC(=O)/C(C#N)=C/NN(C)c1ccccc1[N+](=O)[O-]	i
Cc1cc(Oc2ccc(C(F)(F)F)cc2[N+](=O)[O-])c2c(Cl)ccc(C)c2n1	i
O=C(Cn1nc(-c2ccc(Br)cc2)c2ccccc2c1=O)c1ccccc1	i
CC(=O)N1N=C(c2c(-c3ccccc3)c3cc(Cl)ccc3[nH]c2=O)CC1c1ccco1 (stereo not given)	i
CCOc1cccc(C2c3c(oc4ccccc4c3=O)C(=O)N2c2ccccn2)c1 (stereo not given)	5.91
Cc1cc(CN=C(N)NC(N)=S)c(C)cc1CN=C(N)NC(N)=S	i
Cc1ccc(-c2nc3cc(N)ccc3o2)cc1	4.69
Cc1ccc(-c2nnc(NCc3ccccc3)c3ccccc23)cc1S(=O)(=O)NCCO	i
Cc1nn(C)cc1CNC(=O)c1cnn2c1NC(c1ccc(Br)cc1)CC2C(F)(F)F (stereo not given)	i
COc1ccc(C2/C(=C(/O)c3ccc(Cl)cc3)C(=O)C(=O)N2CC(C)C)cc1OC (stereo not given)	i
CCCN1C(=O)C2(/C(=C(/O)c3ccc(OC)cc3)C(=O)C(=O)N2CCCN(C)C)c2ccccc21 (stereo not given)	i
CCCOC(=O)COc1ccc2c(=O)c(Oc3cc(C)c(Cl)c(C)c3)coc2c1	i
CC(C)c1ccc(C2c3c(oc4ccc(F)cc4c3=O)C(=O)N2CCCN2CCOCC2)cc1 (stereo not given)	i
Cc1ccsc1CNCCNC(=O)c1nonc1N	i
NC(=O)C1CCN(C(=O)CSc2ncccn2)CC1	3.6
Nc1nc2ccc(-c3nc4ccccc4o3)cc2s1	i
CCOC(=S)SCc1c(F)cccc1Cl	4.26
Cc1ccc2oc3c(c(=O)c2c1)C(c1ccc(C(C)C)cc1)N(CCCN(C)C)C3=O (stereo not given)	i
Cc1onc(-c2c(Cl)cccc2Cl)c1N	i
SMILES	Dicer inh
NS(=O)(=O)c1ccc(NC(=O)CCC(=O)O)cc1	3.4
COC(=O)c1c(NC(=O)c2sc3ccccc3c2Cl)sc(C)c1C	i
CC(C)=NN/C(N)=N/C(=S)Nc1ccccc1	4
CCNc1nc(SCC(=O)OCC)nc2sc3c(c12)CCC(C)C3 (stereo not given)	i
O=C(CN1C(=O)c2cccc3cccc(c23)C1=O)N1CCOCC1	i
CCCCCCn1c(NCc2cccs2)nc2ccccc21	i
CCN(Cc1c(C(=O)O)nnn1-c1nonc1N)c1ccccc1	i
Cc1ccc2cc3c(nc2c1)N(c1ccccc1)CC3	i
Cc1cc(C(=O)NN)nn1-c1c(Cl)cc(Cl)cc1Cl	i
S=C(Nc1ccc(Cl)cc1)SCc1c(Cl)cccc1Cl	i
COc1ccc(N2C(=O)C3ON(c4ccccc4)C(c4ccco4)C3C2=O)cc1 (stereo not given)	i
O=C(c1cccnc1)N(c1ccc2oc(=O)sc2c1)S(=O)(=O)c1cccc2cccnc12	4.1
CCCc1c(Cc2c(F)cccc2Cl)c(=O)oc2cc(OC(=O)COC)ccc12	4.4
Cc1nc2ccc(NC(=O)Nc3ccccc3)cc2o1	i
Cc1ccc(C(=O)CC2(O)C(=O)Nc3ccc(Br)cc32)s1 (stereo not given)	i
COc1ccc(N2C(=O)CCC2=O)cc1	i
